Measurements as given in article PMC6212790, “How bacterial xenogeneic silencer rok distinguishes foreign from self DNA in its resident genome”.
In all, about 33,000 sequences were measured (“e-score”: median about -0.037, highest 2% from about 0.34 on). The full list was thinned out, with the highest values kept by preference.

molecular target: T1, GST-Rok (full length) (Bacillus subtilis subsp. subtilis str. …, UniProt O34857 1-191); test: protein binding microarray; Rok is a gene silencer of Bacillus subtilis; high values mean tight binding; conditions: protein: recombinant; tags: GST (pTH5325, pDEST15-Magic modified); dsDNA, one strand shown
T1 sequence: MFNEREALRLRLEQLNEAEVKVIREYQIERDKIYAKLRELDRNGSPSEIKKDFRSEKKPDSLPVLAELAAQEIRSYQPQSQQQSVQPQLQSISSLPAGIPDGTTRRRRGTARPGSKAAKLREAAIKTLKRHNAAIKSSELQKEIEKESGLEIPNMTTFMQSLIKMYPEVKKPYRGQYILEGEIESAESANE
Method in brief: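 Each has a 25-mer constant primer and a 35-mer variable part from a de Bruijn sequence of order 10, covering every non-palindromic 8-mer at least 32 times (palindromic 16). Preference for each 8-mer is given as a rank-based, unitless enrichment score (E-score). Its range runs from 0.5 (most favored) to −0.5 (most disfavored).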

Sequence | binding signal
ACCACAAG | -0.065 E-score
ATAGTTTG | 0.364 E-score
GTCCAGAA | -0.0598 E-score
AGCCCTAA | -0.164 E-score
TATCTACA | 0.348 E-score
AAAATAAT | 0.246 E-score
AAATATAG | 0.317 E-score
AGTTTCTA | 0.402 E-score
ACGGAAAC | -0.0398 E-score
CGCTATTA | 0.211 E-score
CTATATTC | 0.353 E-score
AGTAGAAA | 0.42 E-score
CCTAGGTA | 0.0506 E-score
ATTAACTA | 0.398 E-score
ATAGCTAG | 0.273 E-score
AAGTCAAT | 0.226 E-score
GAAACTAA | 0.244 E-score
GTTACGTA | 0.169 E-score
ATTTAGTA | 0.363 E-score
CGACGAGA | -0.0756 E-score
AGCTACCT | 0.164 E-score
CAATACGA | 0.00373 E-score
CGATAGAG | -0.134 E-score
AAACATAG | 0.247 E-score
GTAATTAC | 0.421 E-score

Sequence | binding signal
TAAATTTA | 0.361 E-score
GCACTTAC | -0.0436 E-score
ATGGTATC | 0.165 E-score
GACAGAAC | -0.0014 E-score
AATGACCG | -0.0639 E-score
GAGATATC | 0.181 E-score
ACATTGTA | 0.222 E-score
CGCGTCCA | -0.16 E-score
CTAAAAAC | 0.082 E-score
GTATAACA | 0.208 E-score
CATACTTC | 0.191 E-score
ATATCCGG | 0.237 E-score
ATAAACTA | 0.361 E-score
AAATCCAT | 0.193 E-score
AACATAAG | 0.23 E-score
ATTTCTAA | 0.303 E-score
ACTATTAA | 0.289 E-score
GATATACA | 0.25 E-score
ATTATTAA | 0.0696 E-score
ACATGTAT | 0.167 E-score
AGTGATAC | 0.231 E-score
ATCTACCG | 0.409 E-score
CATTGGTA | 0.223 E-score
GTACTATA | 0.444 E-score
GTAGTATA | 0.423 E-score

Sequence | binding signal
GGTTGTAC | 0.114 E-score
CTTACTAA | 0.222 E-score
TAATAATA | 0.395 E-score
GAAGTATA | 0.169 E-score
GTAATGTA | 0.364 E-score
GGCTAGAA | -0.0986 E-score
AAATTTAG | 0.163 E-score
GTCAGTAA | 0.00175 E-score
GTTATACA | 0.213 E-score
CCACTATA | 0.162 E-score
CTGTCTAA | -0.0397 E-score
AAAATATA | 0.417 E-score
CCTAGATA | 0.101 E-score
GTGATATA | 0.25 E-score
CATTGTTC | 0.00988 E-score
CTTAGCAC | -0.0712 E-score
AGTTGCGA | 0.0582 E-score
AATAACTA | 0.341 E-score
CTGTAGTA | 0.243 E-score
GGTCGTAA | 0.0357 E-score
ACATTGGT | 0.186 E-score
GTATACTA | 0.378 E-score
CGGTGTTC | -0.0645 E-score
AACCATAA | 0.0915 E-score
ACATATTC | 0.27 E-score

Sequence | binding signal
TCTAACAA | 0.0589 E-score
ATATGGAG | 0.202 E-score
AAACATCT | 0.0882 E-score
AGTATTTC | 0.332 E-score
CATTCTAG | 0.259 E-score
AACTAGAT | 0.369 E-score
AAGCGCAG | -0.165 E-score
ATAATGTA | 0.4 E-score
ATGGTATA | 0.381 E-score
AGCCCTTA | -0.135 E-score
AAGGGTTA | -0.101 E-score
ACTTGTAT | 0.236 E-score
AAGCCTGA | -0.131 E-score
GATTATAA | 0.208 E-score
CACATATA | 0.261 E-score
AATTAGTG | 0.322 E-score
AATACTTC | 0.235 E-score
CAACTAGA | 0.247 E-score
CCCTACTA | -0.0153 E-score
AGTCAGCC | -0.00495 E-score
AGTTACTA | 0.345 E-score
GCCTACAA | 0.107 E-score
TAAGCCTA | -0.0764 E-score
AAATGTAA | 0.389 E-score
AACTTCTA | 0.296 E-score

Sequence | binding signal
ATATGTAC | 0.345 E-score
CAAGTACA | 0.165 E-score
CTATATCA | 0.231 E-score
CGGCGGCA | -0.198 E-score
AATATAGC | 0.32 E-score
AACTCAAT | 0.296 E-score
AATTATAT | 0.407 E-score
GCCCGTAA | -0.148 E-score
ATAATTTC | 0.351 E-score
GGCAGCTA | -0.0821 E-score
AAGAGCGA | -0.102 E-score
GGTAATAA | 0.313 E-score
AATAGTTG | 0.313 E-score
TACAAGTA | 0.288 E-score
AAACTAGC | 0.362 E-score
GTGTAGAA | 0.292 E-score
GATTCTGC | -0.0394 E-score
ATATACTC | 0.288 E-score
TCGGTAGA | 0.231 E-score
GAGTGAAA | -0.103 E-score
CATCAGGC | -0.154 E-score
CTTGTTTC | 0.0903 E-score
AGGATGAT | -0.0933 E-score
ATTGGTGA | 0.0777 E-score
AAAAAATA | 0.314 E-score

Sequence | binding signal
GTATAATA | 0.407 E-score
AGGTCCAG | -0.187 E-score
CTAGTATC | 0.241 E-score
ATGTATAC | 0.347 E-score
AGCAAACC | 0.0585 E-score
ATCTACAC | 0.348 E-score
ATGCAAAA | 0.086 E-score
CAAAAAGA | -0.0731 E-score
CAGGACGG | -0.164 E-score
CGTAGAAG | 0.128 E-score
GTACGATA | 0.252 E-score
TAGAACTA | 0.406 E-score
AATAAGGC | -0.0153 E-score
CTCGAGCA | -0.112 E-score
AGTATACA | 0.271 E-score
CACTACGA | 0.174 E-score
AGATATCG | 0.218 E-score
CGAGTAAC | 0.156 E-score
CTAGCGTC | -0.0555 E-score
AGTATCTG | 0.189 E-score
CCGGCGAA | -0.00971 E-score
ATTGTATA | 0.32 E-score
CTTATGAC | 0.247 E-score
CGCGCATA | 0.139 E-score
CTAGTAAA | 0.328 E-score

Sequence | binding signal
AGATAAGG | 0.0533 E-score
AATACTCG | 0.085 E-score
CACGGTAG | 0.264 E-score
CATACATC | 0.158 E-score
GGACGCTA | 0.000145 E-score
CTAATGTA | 0.184 E-score
CGCCTATA | 0.00134 E-score
GACAATGA | -0.0569 E-score
TAAAGCCA | -0.0305 E-score
ATAAAATG | 0.203 E-score
GGATATAA | 0.271 E-score
CAGCTGGA | -0.0564 E-score
AGGAGGAA | -0.159 E-score
GGTAATTA | 0.375 E-score
CACCTATA | 0.214 E-score
CTGAATTA | 0.134 E-score
GTAATTAA | 0.181 E-score
ATAGTAGA | 0.346 E-score
AGCGTGGG | -0.179 E-score
ACAGTGTA | 0.268 E-score
CAAACGAA | 0.108 E-score
GCCCACTA | 0.00538 E-score
TACTAGGA | 0.183 E-score
CCCGTTCA | -0.154 E-score
GCGAGAAA | -0.035 E-score

Sequence | binding signal
CAGTCCAA | -0.0763 E-score
TACTAGTA | 0.45 E-score
AGAACTAC | 0.327 E-score
ATAATACC | 0.174 E-score
ATACATGA | 0.294 E-score
ACTACTAG | 0.346 E-score
TATAGAAA | 0.363 E-score
AGAGACCT | -0.154 E-score
CCCGGCCG | -0.162 E-score
ATATTCTA | 0.424 E-score
GTTATTGA | 0.0636 E-score
ATAGGAAG | 0.0173 E-score
CGACTATA | 0.151 E-score
TACATACA | 0.341 E-score
CTTAAAAG | -0.119 E-score
TACAAACA | 0.369 E-score
GGTTTCTA | 0.334 E-score
CTAGATAA | 0.302 E-score
CAACGACG | -0.1 E-score
AATTTTAG | 0.222 E-score
CTATTTAC | 0.342 E-score
AACAGTAG | 0.354 E-score
CAATTTAA | 0.152 E-score
TCTACTCA | 0.206 E-score
AACAACTT | 0.174 E-score

Sequence | binding signal
ACTGCTAG | -0.0701 E-score
AAATATTA | 0.305 E-score
GACTATCA | -0.0777 E-score
CTACCAAC | 0.164 E-score
ACAATCTA | 0.283 E-score
GTAAACAA | 0.0786 E-score
TAATTCAA | 0.105 E-score
GTAGATAA | 0.407 E-score
TCACGTGA | -0.0446 E-score
AACATACT | 0.136 E-score
ATGTCGCG | -0.0435 E-score
TACTAGCA | 0.243 E-score
ATACCTAG | 0.31 E-score
AACAAACA | 0.0686 E-score
CGGTAAAA | 0.278 E-score
GGTTGGTA | 0.109 E-score
CAGAACTA | 0.301 E-score
ACCAGAGG | -0.0915 E-score
ATCTATCA | 0.409 E-score
